Experimental data: PubChem BioAssay (NCI)
Compounds without any hit were thinned out: in the full panel of roughly 83,000, 20% have a hit.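 Interpretation: 100, growth as untreated; towards 0, rising growth inhibition; 0, no net growth; 0 to -100, cell death. Compounds scoring below 10 were considered active.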 A number with no mark means an inactive call. Active and inactive are the calls of the source.

Key:
Test in all cases: NCI-60 one-dose screen, 48 h (100 = growth as untreated, 0 = no growth, -100 = all killed)
Conditions in all cases: 10 µM unless noted
NCI-H23 lung = test system: NCI-H23 lung
NCI-H226 lung = test system: NCI-H226 lung
NCI-H322M lung = test system: NCI-H322M lung
HOP-62 NSCLC = test system: HOP-62 NSCLC
NCI-H460 lung = test system: NCI-H460 lung
HOP-92 NSCLC = test system: HOP-92 NSCLC
NCI-H522 lung = test system: NCI-H522 lung
786-0 renal = test system: 786-0 renal
COLO 205 colon = test system: COLO 205 colon
DU-145 prostate = test system: DU-145 prostate
K-562 leukemia = test system: K-562 leukemia
MALME-3M melanoma = test system: MALME-3M melanoma
MDA-MB-231 breast = test system: MDA-MB-231 breast
SF-268 CNS = test system: SF-268 CNS
SF-295 CNS = test system: SF-295 CNS
SF-539 CNS = test system: SF-539 CNS
UACC-257 melanoma = test system: UACC-257 melanoma
M14 melanoma = test system: M14 melanoma
RXF 393 renal = test system: RXF 393 renal
A549/ATCC NSCLC = test system: A549/ATCC NSCLC

Structure (SMILES) | growth (NCI-H23 lung) | growth (NCI-H226 lung) | growth (NCI-H322M lung) | growth (HOP-62 NSCLC) | growth (NCI-H460 lung) | growth (HOP-92 NSCLC) | growth (NCI-H522 lung) | growth (786-0 renal) | growth (COLO 205 colon) | growth (DU-145 prostate) | growth (K-562 leukemia) | growth (MALME-3M melanoma) | growth (MDA-MB-231 breast) | growth (SF-268 CNS) | growth (SF-295 CNS) | growth (SF-539 CNS) | growth (UACC-257 melanoma) | growth (M14 melanoma) | growth (RXF 393 renal) | growth (A549/ATCC NSCLC)
COc1cc(C2CC(c3cccc(Nc4ccncc4)c3)=NN2c2cc(Cl)cc(Cl)c2)cc(OC)c1OC (stereo not given) | 77.8% | 87% | 64.2% | -29.2% (active) | -68.4% (active) | 37.4% | 0.35% (active) | 101% | -58.7% (active) | -18.1% (active) | -1.05% (active) | -77.9% (active) | 19.8% | 42.4% | 1.81% (active) | 70% | 1.77% (active) | 96.2% | – | –
O=C(Nc1ccc2cc3ccc(NC(=O)N4CCCCCC4)cc3nc2c1)N1CCCCCC1 | -39% (active) | -58.5% (active) | 31.4% | -47.4% (active) | -55.6% (active) | -77.8% (active) | -70.4% (active) | -57.9% (active) | -48.8% (active) | -25.7% (active) | -11.1% (active) | -85.3% (active) | -69.1% (active) | -41.3% (active) | -79.4% (active) | -71.1% (active) | -75.7% (active) | – | -76.3% (active) | –
COc1ccc(C2CC(c3cccc(Nc4ccncc4)c3)=NN2c2ccccc2)cc1 (stereo not given) | 82.8% | 94.7% | 68.2% | 43.9% | -40.8% (active) | 47.6% | 39.9% | -4.64% (active) | -55% (active) | 42.2% | 1.17% (active) | -70% (active) | 62.5% | 72.2% | 64% | 59.7% | -35.6% (active) | -46% (active) | – | –
CC(=O)NCCCS(=O)(=O)O | 101% | 119% | 107% | 105% | 101% | 82.2% | 83.4% | 99.6% | 105% | 118% | 94.8% | 106% | 102% | 111% | 94.6% | 99.5% | 104% | 111% | – | –
O=C(O)/C=C\C(=O)N1C/C(=C\c2ccccc2Cl)C(=O)/C(=C/c2ccccc2Cl)C1 | -24.9% (active) | -85% (active) | 4.69% (active) | -24% (active) | -40.9% (active) | 2.77% (active) | -87.2% (active) | – | -67.4% (active) | -34.2% (active) | 8.25% (active) | 2.25% (active) | -15.4% (active) | -33.7% (active) | -13% (active) | -20.9% (active) | 67.3% | 12% | -95.8% (active) | 7.96% (active)
O=C(CN1CCOCC1)Nc1ccc2ncnc(Nc3ccc(OCc4cccc(F)c4)c(Cl)c3)c2c1 | 89.6% | 85.1% | 20.9% | 84.5% | 67.5% | 60% | 25.2% | 66.2% | 66.7% | 50.5% | 43.9% | 83.7% | 71% | 68.7% | 73.9% | 75.3% | 87.9% | 68.5% | – | –
CC(C)Cc1ccc(C(C)C(=O)NCc2ccc(Cn3c(=O)sn(-c4ccc(Cl)cc4)c3=O)cc2)cc1 (stereo not given) | 85.6% | 82.6% | 90.2% | 85.7% | 61.1% | 75.7% | 91.9% | 85.3% | – | 84.4% | – | 79.2% | 66.1% | 79.9% | 80.9% | 63% | 81.1% | 84.7% | – | 75.4%
CNC(=O)NCC1OC(n2cnc3c(NC(=O)Nc4ccccc4)ncnc32)C(O[Si](C)(C)C(C)(C)C)C1O[Si](C)(C)C(C)(C)C (stereo not given) | 36.3% | 49% | 87.3% | 61.7% | -6.74% (active) | -2.68% (active) | 46.2% | 16.5% | -100% (active) | 52.2% | 34.5% | 48.9% | 37.7% | 36% | 45.1% | 33.4% | 42.8% | 33% | -37% (active) | –
COc1ccc(OC)c(/C=C/[C@H]2O[C@@H](C)[C@H](O)[C@@H]2O)c1 | 99.6% | 96.1% | 97.5% | 106% | 106% | 94.7% | 91.7% | – | 111% | 121% | 93% | 96.7% | 98.4% | 111% | 102% | 100% | 104% | 103% | 117% | 99.4%
CC(=O)c1c[nH]c2ccc(-c3ccnc(Nc4ccc(NC(=O)C5CCCC5)c(CN5CCOCC5)c4)n3)cc12 | -36.4% (active) | -0.452% (active) | -11.5% (active) | 2.51% (active) | -60.6% (active) | -5.65% (active) | – | 0.29% (active) | -31.9% (active) | -1.77% (active) | 5.74% (active) | -81.8% (active) | -8.4% (active) | -41.7% (active) | -46.2% (active) | -84.6% (active) | -27.5% (active) | -67.7% (active) | – | 4.82% (active)
COc1ccc(-c2nc(N=Nc3c(O)[nH]c4ccccc34)nc(N3CCOCC3)c2C#N)cc1 | 81.9% | 38.4% | 77.1% | 68% | 46.5% | 19.6% | – | 79.7% | 67.8% | 63.7% | 75% | 51% | 42.6% | 62.4% | 86.4% | -47.2% (active) | 73.6% | 60.9% | – | 51.7%
CCCCCCCCOc1ccc(/C=N/Nc2cc(C)nc3ccc(Cl)cc23)cc1 | 65.2% | 87.2% | 42.2% | -46.5% (active) | -63.4% (active) | 67.3% | – | -94% (active) | -36.2% (active) | -87.3% (active) | -52.6% (active) | 91% | -59.3% (active) | 104% | -72.8% (active) | -81% (active) | 116% | 87.7% | -68.9% (active) | -37.3% (active)
CCC1(CC)NC(=O)c2c(c3ccc(Cl)c(Cl)c3n2C)C1C#N (stereo not given) | 93% | 95.6% | 103% | 81.2% | 98.7% | 62.1% | – | 94.3% | 80.1% | 123% | 91.4% | 109% | 71.2% | 90.3% | 102% | 95.4% | 100% | 105% | – | 88.6%
COC(=O)C(c1ccccc1)C(CC(=O)c1ccccc1)c1ccccc1 (stereo not given) | 78.3% | 75.1% | 75.6% | 91.4% | 109% | 62.6% | – | 106% | 105% | 95.8% | 73.1% | 69.7% | 98.1% | 83.8% | 79.9% | 98.6% | 101% | 103% | 80.9% | 95.4%
Cc1cc(NC(=O)c2cnc(N3CCN(CCOCCOCCOCCOCCC(=O)N[C@H](C(=O)N4C[C@H](O)C[C@H]4C(=O)N[C@@H](C)c4ccc(-c5scnc5C)cc4)C(C)(C)C)CC3)cn2)c2ncccc2c1 | 4.34% (active) | 1.46% (active) | 35.6% | 4.92% (active) | 7.54% (active) | 4.9% (active) | – | 29.9% | 47.1% | 35% | 6.65% (active) | -31.7% (active) | -61.6% (active) | 8.05% (active) | -14.9% (active) | -75.5% (active) | -5.78% (active) | -33.7% (active) | – | 66.7%
COc1ccc(-c2nc(SCC(C)C)nc(N/N=C(/C)c3ccc(OC)c(OC)c3)c2C#N)cc1 | 89.7% | 94.1% | 79.7% | 86.9% | 65.9% | 38.4% | – | 96.9% | 110% | 87.7% | 69.5% | 88.9% | 74.5% | 79.1% | 92.8% | 80.9% | 105% | 94% | – | 99.8%
NC(=O)c1cccc(-c2cc(C(N)=O)ccc2Cl)c1 | 43.3% | 69.1% | 92.3% | 35.9% | 98.2% | 52% | – | 48.7% | 33.5% | 27.1% | 8.24% (active) | 46.4% | 47.4% | 45.3% | 25% | -21% (active) | 47.8% | 16.1% | – | 85%
